Compound activity deposited in PubChem by several laboratories.
CSC inhib = cancer stem cell viability inhibitors, primary screen, luminescence; cancer stem cell-like cells viability; inhibition, % at 7.5 µM; hit rate 1.1% among 300,000; AID 2717, 2010; in the data active = inhibition above about 75%; tested in HMLE shEcad cells
Shn3 inh set2 = reduction of Shn3 3'UTR firefly luciferase signal, primary screen, Schnurri-3 inhibitor project, cell-based, Clone20 osteoblasts, set 2; inhibition, % at 12.5 µM; AID 588674, 2011; Clone20 osteoblast Shn3 3'UTR firefly luciferase, 24 h; hit rate 0.52% among 360,000;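 active = mean inhibition of at least 75% with every replicate also reaching 75%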
Beta cell apopt = inhibitors of cytokine-induced beta cell apoptosis, primary screen, luminescence; INS-1E cytokine-induced death, ATP luminescence, 48 h; percent of positive-control rescue, neutral wells zero; protection from apoptosis, % (concentration not given with the values); hit rate 0.8% among 300,000; AID 435005, 2010;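 active = Every replicate reaches about 75%, or at least half do and their mean reaches it too, limit read from the data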;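 note: higher means more ATP so stronger rescue from cytokine killing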
Gli-Sufu block = Gli-Sufu pathway antagonists, primary screen, luciferase luminescence, Sufu-KO-LIGHT cells, uHTS; inhibition, % at 5 µM; Sufu-KO-LIGHT fibroblasts, Gli luciferase reporter luminescence; hit rate 0.74% among 340,000; AID 588413, 2011;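 active = inhibition above about 55%, limit read from the data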
PAX8 reporter = inhibitors of PAX8-driven TPO luciferase reporter, primary screen, RMG-I cells, single concentration; inhibition, % at 12.6 µM; hit rate 1.2% among 360,000; SteadyGlo, 24 h;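 active = mean replicate inhibition at least 60% with every replicate also reaching 60%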;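 note: luciferase light reporting Pax8 driven TPO promoter activity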
Mdm2-MdmX inh = inhibitors of human Mdm2-MdmX association, primary screen, cell-based, luminescence, split luciferase, SaOS-2, uHTS | Protein Mdm4 (Homo sapiens) + E3 ubiquitin-protein ligase Mdm2 (Homo sapiens), … | SaOS-2 split-luciferase Mdm2/MdmX complementation | inhibition, % at 8 µM | hit rate 3% among 330,000 | AID 485346, 2010;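 active = inhibition of at least 50% at 8 µM in the primary screen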
Mdm2-MdmX conf = Mdm2-MdmX complex disruptors, retested hits, confirmation, luminescence, single concentration; Mdm2-MdmX binding, luminescent assay; AID 489028, 2010; shares compounds with Mdm2-MdmX inh; inhibition, % at 8 µM; hit rate 55% among 10,000; in the data active = inhibition above about 40%
FLuc counter = full-length luciferase signal inhibition, confirmation, counter-screen for Mdm2/MdmX interaction inhibitor project, cell-based, single concentration, SaOS-2; shares compounds with Mdm2-MdmX inh; SaOS-2 full-length luciferase counterscreen, luminescence; inhibition, % at 8 µM; hit rate 77% among 6,200; AID 504607, 2011;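 active = mean inhibition at 8 µM reaching about 37%, which flags the compound as non-specific, limit read from the data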;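 note: p53-null SaOS-2 cells with luciferase driven by a doxycycline-inducible promoter; compound on cells about two nights before reading with doxycycline added after day one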
Numbers stand for hits; – = inactive; · = not tested or not shown. The list is not random: actives were taken first. Their share in the collection is about 4%.

SMILES	CSC inhib	Shn3 inh set2	Beta cell apopt	Gli-Sufu block	PAX8 reporter	Mdm2-MdmX inh	Mdm2-MdmX conf	FLuc counter
Cc1ccc2[nH]c(=O)c3cc(C(=O)N(CCCOC(C)C)Cc4ccco4)sc3c2c1	–	–	–	–	–	69	–	·
Cc1ccc2c(c1)cc(C(=O)NCc1ccccc1)n2C	–	–	–	–	–	85	56	52
COc1ccccc1C1c2ccc3ccccc3c2Oc2ncn(CCCO)c(=N)c21 (stereo not drawn)	–	–	–	–	·	73.9	42.8	60.8
O=C(Nc1ccccc1N1CCCCC1)c1ccc([N+](=O)[O-])o1	·	–	·	–	–	–	·	·
C[C@@H]1CN([C@H](C)CO)C(=O)c2cc(NS(C)(=O)=O)ccc2O[C@@H](C)CCCCO[C@H]1CN(C)Cc1ccc(C(=O)O)cc1	·	·	·	·	–	·	·	·
Cc1cc(C)c2c(c1)/C(=N/Nc1ccc(S(N)(=O)=O)cc1[N+](=O)[O-])CCC2	–	–	–	–	–	–	·	·
C=CCn1c(N)c(C(=O)Nc2cccc(C)c2)c2nc3ccccc3nc21	–	–	–	–	–	67	–	·
O=C(NN=C1CCCCCC1)c1ccncc1	–	–	–	–	–	–	·	·
C[C@H](CO)N1C[C@H](C)[C@@H](CN(C)Cc2ccc(Cl)c(Cl)c2)Oc2ccc(NS(C)(=O)=O)cc2C1=O	·	·	·	·	–	·	·	·
COc1cccc(CN(C)C(=O)c2cc(-c3ccc(OC)c(OC)c3)nc3ccccc23)c1	–	–	–	–	–	55	–	·
CCCC#Cc1ccc2c(c1)O[C@H](CN(C)Cc1cccnc1)[C@@H](C)CN([C@H](C)CO)S2(=O)=O	·	·	·	·	–	·	·	·
C[C@@H]1CN([C@H](C)CO)C(=O)Cc2cc(NC(=O)Cn3cnnn3)ccc2O[C@H]1CN(C)C(=O)NC1CCCCC1	·	·	·	·	–	·	·	·
C[C@H]1CCCCO[C@H](CN(C)C(=O)NC2CCCCC2)[C@@H](C)CN([C@@H](C)CO)C(=O)c2cc(NC(=O)c3ccccc3)ccc2O1	·	·	·	·	–	·	·	·
O=C(c1ccc2c(c1)OCO2)N1CC(=O)N2[C@H](CO)[C@@H](c3ccc(C#CCC4CCCC4)cc3)[C@H]2C1	·	·	·	·	–	·	·	·
CCn1c(=O)c(C(=O)NCCCO)c(O)c2ccccc21	–	–	–	–	·	78.5	41.2	58.1
COc1ccc(/C=C2/SC(=S)N(CCCC(=O)Nc3ccccc3C(=O)O)C2=O)cc1	–	–	–	–	–	–	·	·
CCOC(=O)N1CCc2c(sc(NC(=O)c3ccc(Cl)s3)c2C(N)=O)C1	86	·	·	·	·	55	–	·
CC(C)C(=O)Nc1ccc(C(=O)N/N=C/c2cc(Br)cc(Br)c2O)cc1	84	–	79	–	–	66	–	·
O=C(CSc1nnnn1-c1ccccc1)Nc1ncc(Cc2cccc(Cl)c2Cl)s1	–	–	–	–	–	56.2	–	·
Cc1cccc(NC(=O)c2cc3c(=O)n4ccccc4nc3n(CC(C)C)c2=N)c1	–	–	–	–	–	–	·	·
Cc1ccccc1C(=O)Nc1ccc2c(c1)CCCN2C(=O)c1cccs1	–	–	–	–	–	84	68	40
COc1cnn(-c2ccccc2)c(=O)c1SCc1ccc(Cl)c(Cl)c1	–	–	–	–	·	–	·	·
N#Cc1ccc(C#Cc2ccc3oc4ccccc4c(=O)c3c2)cc1	–	–	–	–	–	67	–	·
Cc1ccc(-n2nnnc2SCC(=O)Nc2ncc(Cc3ccccc3Cl)s2)cc1	·	–	–	–	·	58.8	–	·
CCn1cc(Cl)c(C(=O)N2N=C(c3ccc4ccccc4c3)CC2c2ccccc2O)n1 (stereo not drawn)	–	–	–	–	–	69	40	57
SMILES	CSC inhib	Shn3 inh set2	Beta cell apopt	Gli-Sufu block	PAX8 reporter	Mdm2-MdmX inh	Mdm2-MdmX conf	FLuc counter
C[C@@H]1CCCCO[C@@H](CN(C)Cc2ccc(Cl)c(Cl)c2)[C@@H](C)CN([C@@H](C)CO)C(=O)c2cc(NS(=O)(=O)c3cccs3)ccc2O1	·	·	·	·	–	·	·	·
CCOC(=O)N1CCC(=NNC(=O)c2cc3ccccc3cc2O)CC1	–	–	–	–	–	–	·	·
O=C(CC(F)(F)F)N1C[C@@H]2[C@H](c3ccccc31)[C@@H](CO)N2C(=O)Cc1cccnc1	·	·	·	·	–	·	·	·
COc1cc2c3nnc(-c4ccccc4)c-3cn(Cc3ccccc3F)c2cc1OC	–	·	–	–	–	84	53	40
Cc1ccc(CS(=O)(=O)c2ccccc2-c2nnc(-c3ccc(Cl)cc3)o2)cc1	–	–	–	–	·	55	–	·
CCOc1ccc2[nH]c(C(=O)N/N=C/c3ccccc3OC)cc2c1	–	–	–	–	–	–	·	·
Cc1cc(C)cc(Nc2nc(-c3ccc(S(=O)(=O)N4CCCC4)cc3)cs2)c1	–	–	–	–	–	59.3	58.5	42.0
CO[C@H]1CN(C)C(=O)c2cc(NC(=O)C3CC3)ccc2OC[C@@H](C)N(CC2CC2)C[C@@H]1C	·	·	·	·	–	·	·	·
C=CCNc1nc2c(c(=O)[nH]c(=O)n2C)n1CC(O)COc1ccc2ccccc2c1 (stereo not drawn)	·	–	·	–	–	59	–	·
COc1cccc(-c2nn(C)c3sc(C(=O)NCc4ccccn4)cc23)c1	–	–	–	–	·	55	41	77
Cc1ccc(S(=O)(=O)N(C)C[C@@H]2Oc3c(NC(=O)c4cnccn4)cccc3C(=O)N([C@H](C)CO)C[C@H]2C)cc1	·	·	·	·	–	·	·	·
Cc1ccc(S(=O)(=O)N(C)C[C@@H]2Oc3ccc(NC(=O)Nc4cccc5ccccc45)cc3C(=O)N([C@@H](C)CO)C[C@@H]2C)cc1	·	·	·	·	–	·	·	·
COc1ccc(S(=O)(=O)N2CCCCC2)cc1NC(=O)c1[nH]c(C)c(C(C)=O)c1C	·	–	·	–	·	81.9	59.4	43.0
O=C(NNc1nc2ccc(Cl)cc2s1)c1cc(-c2cccs2)nc2ccccc12	109	–	–	–	–	53	62	61
